# Bioassay records: PubChem, National Center for Advancing Translational Sciences (NCATS)
# Anesthetic bind = binds horse apoferritin like a general anesthetic. P02791. apoferritin/1-aminoanthracene competitive binding, fluorescence. Potency, µM (highest dose often 77.5 µM), usual class: inhibitors. actives 0.074% (n = 350,000); also: nearly all actives have a fitted effect of over 20% in size
# Target sequence (P02791 2-175 limits assumed): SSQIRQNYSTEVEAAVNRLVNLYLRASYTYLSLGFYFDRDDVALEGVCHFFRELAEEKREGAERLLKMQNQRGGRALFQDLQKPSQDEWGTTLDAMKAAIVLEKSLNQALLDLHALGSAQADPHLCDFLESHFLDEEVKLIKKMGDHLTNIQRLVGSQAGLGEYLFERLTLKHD
#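 Concentration-response curves derived by four-parameter Hill fitting of normalized fluorescence, where compounds displaced 1-AMA from 10 uM horse apoferritin following a brief 10 min room-temperature incubation; propofol titration acted as positive control.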
# TGFb SMAD3 inh = TGF-b pathway inhibition. HepG2 CAGA-GFP TGF-b/SMAD3 reporter, GFP fluorescence, 18 h; TGF-beta stimulated, 500 pg/mL final. actives 1.2% (n = 410,000). Potency, µM (series often up to 46.1 µM), hits mostly inhibitors; also: nearly all actives have a fitted effect of over 65% in size
#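 Cell-based qHTS in HEPG2 carrying a CAGA-GFP Smad reporter; compounds added before 500 pg/mL final TGF-beta, 18 h incubation at 37 degrees C, GFP fluorescence quantified per cell by imaging cytometry.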
# ATXN2 expr inh = inhibitors of ATXN2 expression; actives 0.72% (n = 360,000); HEK-293 ATXN2-luciferase reporter, luminescence, 24 h; Potency, µM (series often up to 57 µM), usual class: inhibitors; also: nearly all actives have a fitted effect of over 55% in size
#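 ATXN2-luciferase reporter cells (luciferase flanked by upstream and downstream ATXN2 gene portions) were treated 24 h at 37 °C with compounds at up to 57 uM. SteadyGlo luminescence gave expression; GF-AFC fluorescence gave viability.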
# ATXN viability = reduces viability in counter-screen for ATXN expression inhibitors; S2 cells (HEK-293 line with an ATXN2-luciferase reporter) viability, CellTiter-Fluor protease fluorescence, 24 h; Potency, µM (titrated, usually from 56.7 µM), hits mostly cytotoxic; actives 0.49% (n = 400,000); AID 651635; also: nearly all actives have a fitted effect of over 40% in size
# HepG2 tox-1 = HepG2 cytotoxicity, counter-screen for TGF-b inhibitors; HepG2 CAGA-GFP viability, ATP luminescence, 18 h; Potency, µM (top dose mostly 46.1 µM), actives largely listed as cytotoxic; actives 0.76% (n = 410,000); AID 588856
#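 CellTiter-Glo luminescence gave cytotoxicity after 18 hours at 37 degrees C. The cells were HepG2 CAGA-GFP in 1% FBS DMEM, stimulated with 500 pg/mL TGF-beta after compound addition. %Activity was normalised to no-cell wells (complete cell-killing) and DMSO (no toxicity), and curves were fitted and classified.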
# TGFb CAGA inh = confirmation of TGF-b signaling inhibitors in HepG2 reporter cells; Potency, µM (highest dose often 46.1 µM), usual class: inhibitors; shares compounds with TGFb SMAD3 inh; actives 63% (n = 1,600); HepG2 CAGA-GFP TGF-b reporter, GFP fluorescence, 18 h; cells stimulated with TGF-beta, 500 pg/mL; also: nearly all actives have a fitted effect of over 65% in size
# HepG2 tox-2 = toxic to HepG2 cells in TGF-b counterscreen | shares compounds with TGFb SMAD3 inh | actives 27% (n = 1,600) | AID 720535 | Potency, µM (series often up to 46.1 µM), hits mostly inhibitors | HepG2 CAGA-GFP viability, ATP luminescence, 18 h; cells stimulated with TGF-beta, 500 pg/mL; also: nearly all actives have a fitted effect of over 70% in size
# TGFb CCL64 inh = orthogonal confirmation of TGF-b inhibitors in CCL64 cells; AID 720536; actives 41% (n = 1,600); CCL64 CAGA-GFP reporter, TGF-b stimulated, GFP fluorescence, 18 h; Potency, µM (series often up to 46.1 µM), hits mostly inhibitors; shares compounds with TGFb SMAD3 inh; also: nearly all actives have a fitted effect of over 65% in size
# COP TGFb inh = TGF-b inhibition validated with COP promoter. shares compounds with TGFb SMAD3 inh. HepG2 COP-GFP TGF-b reporter, GFP fluorescence, 18 h; cells stimulated by added recombinant TGF-beta. Potency, µM (series often up to 46.1 µM), most hits filed as inhibitors. actives 3% (n = 1,600). AID 720537; also: nearly all actives have a fitted effect of over 70% in size
# A number is an active result; 0 = inactive; ? = inconclusive; - = no result shown; ! = not confirmed by another sample; [ ] = another dose, or the depositor's remark. The list is not random: actives were taken first. Their share in the collection is about 2.4%. Calls follow the shape of the dose curve; as a rule, active = well fitted curve in the direction sought with a large enough effect; inconclusive = small, poorly fitted or top-dose-only effect, or another doubt; inactive = no such curve, though single readings can be large; an effect the other way counts as inactive or inconclusive.
SMILES,Anesthetic bind,TGFb SMAD3 inh,ATXN2 expr inh,ATXN viability,HepG2 tox-1,TGFb CAGA inh,HepG2 tox-2,TGFb CCL64 inh,COP TGFb inh
Nc1nn(S(=O)(=O)c2ccccc2)cc1-c1ccc([N+](=O)[O-])cc1,0,?,0,0,0,16µM,0,0,0
O=C(NCc1cccnc1)c1cc(Sc2cccc(Cl)c2)nc2ccccc12,0,11µM,0,0,0,?,0,?,0
Cc1ccccc1NC1=NCC(c2ccc([N+](=O)[O-])cc2)S1 (stereo not given),0,4.5µM,0,?,0,13µM,?,8.2µM,0
O=C(c1ccco1)N1CCN(c2ncnc3scc(-c4ccc(F)cc4)c23)CC1,0,18µM,0,0,0,16µM,0,0,0
OC(c1cc(-c2ccc(C(F)(F)F)cc2)nc(C(F)(F)F)c1)C1CCCCN1 (stereo not given),0,2.8µM,-,3.2µM,0,6.5µM,23µM,23µM,?
Cc1ccc(N2C(=O)C(CC(=O)Nc3cccc(F)c3)N(CCc3ccccc3F)C2=O)cc1 (stereo not given),0,?,0,?,0,-,-,-,-
C=CC[C@H](CC(=O)N(CCO)Cc1ccccc1)C(=O)N[C@H](COC(=O)[C@@H](CC=C)Cc1ccc(F)cc1)Cc1c[nH]c2ccccc12,-,13µM,?,?,0,16µM,0,?,0
COc1ccc(/C=C2/CSC/C(=C/c3ccc(OC)c(OC)c3)C2=O)cc1OC,-,6.3µM,5.6µM,4µM,0,1.3µM,3.3µM,2.3µM,0
CC(C)(O)C#Cc1ccc([C@@H]2C[C@H]3CN(c4ccccc4)C(=O)[C@]34CCCN24)s1,?,2.2µM,?,?,0,0.73µM,?,5.2µM,0
CCN1CCN(c2ccc(NC(=O)c3cc(S(=O)(=O)N4CCCC4)ccc3Cl)cc2)CC1,-,0,-,0,0,-,-,-,-
CCOC(=O)C#CC(CCc1ccccc1)OS(N)(=O)=O (stereo not given),0,0.71µM,0,0,0,0,0,?,0
O=C1[C@H]2O[C@@H]2[C@@H](O)[C@H]2[C@H]1CCn1c(=O)n(Cc3cc4c(cc3Cl)OCO4)c(=O)n12,0[15.3 µM],-,-,-,-,-,-,-,-
COc1ccc(-c2cc(C(F)(F)F)nc(S(=O)(=O)CCC(=O)N3CCOCC3)n2)cc1,0,0,?,?,0,-,-,-,-
CC(C)CCCCCCCCCCCCC(=O)NCC(=O)NC1C(C)OC(Nc2ncnc3nc[nH]c23)C(O)C1O (stereo not given),-,0.35µM,?,?,0,1µM,?,0.52µM,0
O=C(C(=O)c1cc(Br)ccc1O)c1cc(Br)ccc1O,-,6.3µM,?,?,0,6.5µM,12µM,4.6µM,0
Cc1cc(Cl)n2c(nc3cc(F)c(F)cc32)c1C#N,0,6.3µM,?,?,0,1.3µM,5.8µM,1.3µM,18µM
O=S(=O)(c1ccc2ccccc2c1)N1CCN(C2Cc3ccccc3C2)CC1,0,5µM,0,0,0,0,0,0,0
c1ccc2c(N=NN3CCCCC3)ccnc2c1,-,0,-,-,0,-,-,-,-
CCc1ccc(NC(=O)COc2ccc(/C=C(/C#N)c3nc4ccccc4[nH]3)cc2OC)cc1,0,2.2µM,4.5µM,-,0,?,?,0,0
CCOC(=O)C1=C[C@@H](C(C)(C)C)N(S(=O)(=O)c2ccc(OC)cc2)[C@H]1c1ccccc1,-,11µM,0,0,0,9.2µM,0,0,0
COc1cc2c(cc1OC)C(C)N(C(=O)c1cc(C)on1)CC2 (stereo not given),0,11µM,0,?,0,7.3µM,0,?,?
Oc1ccc(C[C@H]2CNCCN2CCc2cc(C(F)(F)F)cc(C(F)(F)F)c2)cc1,-,?,?,-,0,-,-,-,-
COc1cc(/C=N/n2cc(-c3ccccc3)[nH]c2=S)cc(OC)c1O,0,16µM,-,0,0,15µM,0,0,0
CCCCC[C@H]1CN(CCc2ccccc2)C(=O)[C@@H]1CC(=O)NCc1ccc(OC)cc1,0,10µM,0,0,7.1µM!,?,0,?,0
C=CCNC(=S)NNC(=O)c1ccc(OCCC)cc1,0,0,0,0,0,-,-,-,-
SMILES,Anesthetic bind,TGFb SMAD3 inh,ATXN2 expr inh,ATXN viability,HepG2 tox-1,TGFb CAGA inh,HepG2 tox-2,TGFb CCL64 inh,COP TGFb inh
CCCC(=O)Nc1ccc(O)c(C(C)=O)c1,-,-,0,0,-,-,-,-,-
CCN(C(=O)COC(=O)C1CCN(S(=O)(=O)c2ccc(C)c(C)c2)CC1)C1CCCCC1,-,0,0,0,0,-,-,-,-
COc1cccc(-c2nnc3sc(-c4ccccc4)nn23)c1,0,0,0,0,0,-,-,-,-
Cc1ccc(C(=O)CSc2cc(C)nc(SCC(=O)c3ccccc3)n2)cc1,?,?,0,?,0,?,0,0,0
NCCCC[C@H](NC(=O)CNC(=O)[C@@H]1CCCN1C(=O)[C@H](Cc1ccc(O)cc1)NC(=O)CN)C(=O)N[C@@H](Cc1ccccc1)C(=O)O,0,-,-,-,-,-,-,-,-
Oc1ccc(/C=N/n2cc(-c3ccccc3)[nH]c2=S)cc1,0,0,0,0,0,-,-,-,-
CCSc1ccc([C@@H]2[C@@H]3C(=O)N(CC)C(=O)[C@@H]3[C@]3(C(=O)OC)CCCN23)cc1,-,?,0,0,0,?,0,0,0
Cn1ccc2c(N3c4ccccc4CCc4ccccc43)cc3c(c21)C1CCC3C1 (stereo not given),-,?,0,?,0,-,-,-,-
CCOC(=O)C1=C(C)NC(C)=C(C(=O)OCC)C1/C=C/c1ccccc1,0,0,0,0,0,-,-,-,-
CC(OC(=O)Cc1ccc(F)cc1)C(=O)NCc1ccc2c(c1)OCO2 (stereo not given),-,?,0,0,0,0,0,0,0
CCOC(=O)c1ccc(N2C(=O)c3[nH]nc(-c4ccc(OCC)cc4)c3C2c2cccs2)cc1 (stereo not given),0,?,?,?,0,-,-,-,-
C=CCC[C@@H](Cc1ccc(F)cc1)C(=O)OC[C@@H](NC(=O)[C@@H](CC=C)CC(=O)N(CCO)Cc1ccccc1)c1ccccc1,-,11µM,?,?,0,15µM,0,?,0
CCCCOc1c(Cl)cc(C(=O)N(Cc2ccc(C)o2)C2CCS(=O)(=O)C2)cc1Cl (stereo not given),0,?,0,?,0,-,-,-,-
